# Screening data deposited in PubChem by The Scripps Research Institute Molecular Screening Center.
# PAFAH1B3 inh: blocks human PAF acetylhydrolase 1B catalytic subunit 3; Q15102; recombinant PAFAH1B3, FP-rhodamine probe, fluorescence polarization; inhibition, % at 3.39 µM; hit rate 0.28% among 340,000; AID 492972;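 active = inhibition above the screen-wide average of all tested compounds plus 3 SD, cut at about 25% in these data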;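 also: 0% = enzyme with DMSO only and 100% = wells lacking PAFAH1B3 protein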
# Target sequence (Q15102 whole entry, looked up): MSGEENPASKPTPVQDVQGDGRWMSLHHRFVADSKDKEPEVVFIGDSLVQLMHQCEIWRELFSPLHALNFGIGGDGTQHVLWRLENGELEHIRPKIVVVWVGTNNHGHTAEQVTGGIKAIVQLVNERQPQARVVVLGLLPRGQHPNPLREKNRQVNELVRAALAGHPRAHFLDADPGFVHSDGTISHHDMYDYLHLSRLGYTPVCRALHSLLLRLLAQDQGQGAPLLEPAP
# PAFAH1B2 inh: inhibitors of human PAFAH1B2; P68402; recombinant PAFAH1B2, FP-rhodamine activity probe, fluorescence polarization; inhibition, % at 3.39 µM; hit rate 1.2% among 340,000; AID 492953;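 active = inhibition above the mean of all tested compounds plus 3 SD, cut at about 24% in these data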;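 also: 0% = enzyme with DMSO and 100% = wells lacking PAFAH1B2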
# Target sequence (P68402 whole entry, looked up): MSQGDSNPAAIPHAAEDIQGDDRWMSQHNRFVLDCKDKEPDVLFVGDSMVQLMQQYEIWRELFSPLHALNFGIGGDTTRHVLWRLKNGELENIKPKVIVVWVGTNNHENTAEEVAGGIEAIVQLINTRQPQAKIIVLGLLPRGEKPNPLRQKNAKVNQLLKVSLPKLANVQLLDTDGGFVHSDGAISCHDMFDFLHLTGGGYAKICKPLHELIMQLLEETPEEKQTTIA
# Rin1 Abl inh: blocks binding of human Rin1 to Abl. TR-FRET Rin1/Abl binding, biochemical. AID 588664. inhibition, % at 7.35 µM. P00519+Q13671. hit rate 0.4% among 360,000; in the data active = inhibition above about 5%, passing the limit was not always enough
# E coli Lon inh: inhibitors of E. coli Lon protease; P0A9M0; purified E. coli Lon protease, fluorescence polarization; inhibition, % at 7.94 µM; hit rate 0.42% among 360,000; AID 602123; in the data active = inhibition above about 13%, passing the limit was not always enough;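 also: 0% = enzyme with probe and DMSO and 100% = no enzyme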
# pPAFAH FP inh: pPAFAH (human) enzyme inhibition; hit rate 1.5% among 330,000; Q13093; recombinant pPAFAH, FP-rhodamine probe fluorescence polarization; AID 463082; inhibition, % at 3.39 µM;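 active = inhibition above the mean inhibition across the screen plus 3 SD, cut at about 25% in these data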;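 also: inhibitors block binding of the rhodamine activity-based probe so polarization drops; 0% = enzyme with DMSO and 100% = wells lacking pPAFAH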
# PAFAH2 inh: inhibitors of human PAFAH2; hit rate 0.99% among 340,000; Q99487; inhibition, % at 3.39 µM; recombinant PAFAH2, FP-rhodamine activity probe, fluorescence polarization; AID 492956;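 active = inhibition above the mean over all tested compounds plus 3 SD, cut at about 30% in these data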;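 also: inhibitors block probe labeling of enzyme so polarization drops; 0% = enzyme with DMSO and 100% = wells lacking PAFAH2 protein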
# Starred values were filed as active, the others as inactive; x = no result given. Only some compounds are listed: those with a hit (about 3.1% of all), similar ones and a draw of the others.
SMILES,PAFAH1B3 inh,PAFAH1B2 inh,Rin1 Abl inh,E coli Lon inh,pPAFAH FP inh,PAFAH2 inh
Cc1cc(C(=O)CSc2cccc[n+]2[O-])c(C)n1-c1ccc(OC(F)F)cc1,5,2,-2,1,31*,5
Cc1ccc(NS(=O)(=O)c2ccc(C(=O)NCCCN3CCCC3=O)cc2)cc1C,1,1,0,2,31*,6
O=C(COc1cccnc1[N+](=O)[O-])c1ccc(Cl)s1,9,4,0,1,31*,18
Cn1cccc1Cc1nnc(SCC(=O)N2CCOCC2)n1CCc1ccccc1,-3,3,-1,1,0,2
CC1(C)CC(=O)C2=C(C1)Nc1ccccc1NC2c1ccc(F)c(F)c1 (stereo unspecified),10,4,2,5,5,2
Cc1[nH]n(-c2ncc(-c3ccc(Cl)cc3)s2)c(=O)c1C(c1ccc(Cl)cc1)C(C#N)C#N (stereo unspecified),13,7,-1,-10,29*,25
O=C(NC1CCCCCC1)c1cc2n(n1)C(C(F)(F)F)CC(c1ccco1)N2 (stereo unspecified),3,5,-1,3,34*,6
COCCNC(=O)C1(C)CCCN(CCC(=O)c2ccc(Br)cc2)C1 (stereo unspecified),x,x,-1,3,x,x
O=c1ccc(NS(=O)(=O)c2ccccc2)cn1Cc1ccc(Cl)c(Cl)c1,9,15,1,-2,26*,5
CCC(Sc1nc2ccsc2c(=O)n1Cc1ccc(C(=O)O)cc1)C(=O)Nc1ccc(Cl)cc1 (stereo unspecified),x,x,-3,-4,x,x
O=C(CSc1ccccc1)NCCc1ccccc1,2,13,1,5,15,4
Cc1cccc(C(=O)NCC(=O)NC(C)CCc2ccccc2)c1 (stereo unspecified),13,3,-2,-5,2,1
Cc1cc2ccccc2n1CCNC(=O)C(C)Oc1ccccc1 (stereo unspecified),-6,9,2,24*,8,5
O=C(C[C@H]1C/C=C\C[C@@H](Cc2ccc(F)cc2)C(=O)OC[C@H]2CCCN2C1=O)N[C@@H](CO)Cc1ccccc1,2,35*,4,-1,7,-3
CCOC(=O)c1c(C)[nH]c(C)c1C(=O)COC(=O)c1cccc(S(=O)(=O)N(CC)CC)c1,4,2,3,5,2,1
COc1ccccc1CN(C)CC(=O)NC(=O)NC1CCCCC1,-2,0,3,-5,34*,0
O=C(OC[C@H]1O[C@@H](OC(=O)c2cc(O)c(O)c(OC(=O)c3cc(O)c(O)c(O)c3)c2)[C@H](OC(=O)c2cc(O)c(O)c(OC(=O)c3cc(O)c(O)c(O)c3)c2)[C@@H](OC(=O)c2cc(O)c(O)c(OC(=O)c3cc(O)c(O)c(O)c3)c2)[C@@H]1OC(=O)c1cc(O)c(O)c(OC(=O)c2cc(O)c(O)c(O)c2)c1)c1cc(O)c(O)c(OC(=O)c2cc(O)c(O)c(O)c2)c1,x,x,x,x,70*,x
CC(C)(C)c1ccc(C(CC(=O)O)NC(=O)C23CC4CC(CC(C4)C2)C3)cc1 (stereo unspecified),-7,26*,2,-11,31*,10
Cc1ccc(S(=O)(=O)N2CCOC2CNC(=O)C(=O)NCc2ccc(Cl)cc2)cc1 (stereo unspecified),-3,29*,4,-5,10,-6
Cc1nc2cc(NC(=O)c3cccc(S(C)(=O)=O)c3)ccc2o1,-1,-3,1,-5,-4,0
Cc1cc(C)n(CCNc2nc3nonc3nc2N2CCCCC2)n1,0,5,0,-2,28*,-1
C=C1C(=O)[C@@]23[C@H](O)C[C@@H]4C(C)(C)CC[C@H](O)[C@@]4(C)[C@@H]2CC[C@@H]1[C@H]3O,11,86*,0,11,4,0
Cc1nnc(SCC(=O)Nc2sccc2C#N)s1,11,9,-3,-6,6,12
CCOC(=O)C1=CCN(S(=O)(=O)c2ccc(C)cc2)C1c1ccccc1F (stereo unspecified),x,x,3,0,x,x
O=C(COC(=O)c1ccc2ncsc2c1)Nc1cc([N+](=O)[O-])ccc1Cl,-11,-8,2,-22,-2,8
SMILES,PAFAH1B3 inh,PAFAH1B2 inh,Rin1 Abl inh,E coli Lon inh,pPAFAH FP inh,PAFAH2 inh
O=C(NNC(=O)c1cc(Br)ccc1O)c1csc(N2CCOCC2)n1,15,8,10*,5,23,8
O=C(COc1ccc2c(c1)OCO2)Nc1ccccc1F,8,2,3,-15,8,4
CSc1ccccc1C(=O)OCC(=O)NC1CCCCCCC1,x,x,-3,5,x,x
CCCCNC(=O)c1onc(CSc2ccccc2F)c1C(=O)O,10,6,3,-13,2,23
O=c1c(Cc2ccccc2)c(O)ccn1C1CCCCCCC1,3,11,0,8,0,17
O=C(CCc1ccccc1)NC(c1cccs1)c1cc(Cl)c2cccnc2c1O (stereo unspecified),14,8,1,-1,x,2
O=C1CC(c2cccc(Cl)c2)c2cc3c(cc2N1)CCC3 (stereo unspecified),1,-1,-1,7,28*,7
O=C(O)C(c1ccccc1)N1C(=O)/C(=C\c2ccc(-c3ccccc3Cl)o2)SC1=S (stereo unspecified),2,8,4,-105,63*,45*
CN(C)CCP(=O)(c1ccccc1)c1ccccc1,7,1,-1,-4,0,-1
CN1CCN(C2=C(Cl)C(=O)c3ccccc3C2=O)CC1,66*,39*,5,16,x,57*
O=C(O/N=C1/CCSc2ccccc21)c1ccc(F)cc1,10,24*,4,-1,10,47*
Brc1ccc(CNc2ccc3ncccc3c2)cc1,4,51*,-2,-6,x,0
O=c1[nH][nH]c2c1[C@H](c1ccc(Cl)cc1)O[C@H](C1CCCCC1)C2,x,x,x,-4,x,x
Cc1ccc(-c2csc3ncnc(Nc4ccc(N5CCOCC5)cc4)c23)cc1,1,2,-2,-4,30*,5
O=C(Nc1ccccc1Oc1ccccc1)c1ccccc1F,3,0,2,1,28*,2
C[C@@H]1CN([C@@H](C)CO)C(=O)CCCn2nncc2CO[C@H]1CN(C)C(=O)OCc1ccccc1,x,x,-3,4,x,x
CC(C)CN(C(=O)COC(=O)CSc1ccc([N+](=O)[O-])cc1)C1CCS(=O)(=O)C1 (stereo unspecified),6,25*,0,-1,4,3
COc1ccc(NS(=O)(=O)c2cccc(C(=O)N3CCN(c4ccccc4O)CC3)c2)cc1,6,1,2,-7,27*,7
Fc1ccccc1NC(=S)N1CCN(Cc2ccccc2)CC1,4,0,1,7,32*,1
Cc1ccc(CNC(=O)C(=O)NCC2OCCN2S(=O)(=O)c2ccc(Cl)cc2)cc1 (stereo unspecified),21,22,-1,3,2,5
COc1ccc(CC(=O)N2CCN(c3cccc(C)c3C)CC2)cc1,-1,0,0,-4,5,2
O=C(c1cc(-c2cccc(Cl)c2)nc2ccccc12)N1CCN(c2ccccn2)CC1,1,-4,-4,0,5,4
CCCCCC(=O)Nc1cc(S(=O)(=O)N2CCOCC2)ccc1N1CCCCC1,2,-2,0,0,1,1
